In PubChem BioAssay AID602476 (National Center for Advancing Translational Sciences (NCATS), 2012):
Results filed as inconclusive are left out. Active and inactive are the calls of the source. The call rests on the fitted dose curve; in most records, active means well fitted activation curve with a large enough effect; inconclusive means small, poorly fitted or top-dose-only effect; inactive means flat fitted curve, though single readings scatter.

Experiment: FLuc inhibitory activity for the follow-up compounds in a cell-based translational read-through assay
Conditions: GripTite 293 FLucUGA read-through, luminescence, 48 h; series mostly up to 38.3 µM; activation (read-through/stabilization): at the top concentration
From the text: NCGC Assay Overview: Firefly (Photinus pyralis) luciferase is one of the most commonly used transcriptional reporters. It is considered one of the more dynamically responsive reporters - that is, responsive to changes in reporter transcription - as it requires no post-translational modifications and is enzymatically active directly after protein synthesis (Wood, 1998). With no endogenous expression in mammalian cells and without the requirement of external excitation, it offers very little background signal, thus generally providing excellent signal to background for most assays. Previous profiling work to determine the prevalence of compounds that affect FLuc enzymatic activity (PubChem AID 411) identified that ~3% of the MLSMR library (then at ~72K) inhibited FLuc (Auld et al., 2008). […] Of the compounds identified in this profile that inhibited FLuc, 151 compounds were selected for further analysis, in an effort to better understand their mode of inhibiting FLuc. The assay described here was to determine the activity of the compounds in a cell-based firefly luciferase reporter gene assay originally designed to identify compounds that enchanced translational read-through of a FLuc cDNA that contained a premature stop codon (Auld et al., 2009; Auld et al., 2010). Compounds that enhance translational read-through or compounds that stabilize FLuc intracellularly are identified as active compounds in the assay.
NCGC Assay Protocol Summary: Reagents: Transient transfection of FlucUGA construct: TransFast Transfection Reagent (Promega #E2431); FLucUGA construct (refer to Auld et al., 2009) #GripTite 293 MSR Cell Line (Invitrogen #R795-07) #Complete growth media: DMEM (Invitrogen #11965), 10% HIFBS, 0.1mM MEM NEAA, 5mL/L pen-strep (of 5000U/mL stock), 600ug/mL Geneticin #Assay media: DMEM without phenol red (Invitrogen #21063), 5% charcoal-stripped HIFBS (Hyclone #SH30071.03), 0.1mM MEM NEAA In-house detection reagent: 300mM Tris-HCl, 300mM Trizma base, 300mM MgCl, 1% Triton-X100, 5mM DTT, 500uM Coenzyme A trilithium salt (Sigma #C3019),450uM ATP (Sigma #A7699), 1mM D-luciferin sodium salt monohydrate (Biosynth #L8240) Control compounds used were two known firefly luciferase inhibitors (3-(5-(3-chlorophenyl)-1,2,4-oxadiazol-3-yl)benzoic acid and 5-(2-fluorophenyl)-3-phenyl-1,2,4-oxadiazole), and DMSO. Assay Summary: Transient transfection of FlucUGA construct: Day 1: GripTite cells were plated in T175 flasks at a density of 1.75 x 10^7 cells/T175 flask in complete growth media without Geneticin and allowed to grow ON in a 37 degrees Celsius incubator. Day 2: Cells in T175 flask were transfected - with 10ug of DNA and 30uL Transfast in 12mL complete growth media without serum and without Geneticin for 4 hours at 37 degrees Celsius. After incubation, cells were trypsinized, spun down, and resuspended to a concentration of 3.3 x 10^5 cells/mL in assay media. 6uL of cells in assay buffer were dispensed at 2000cells/well (3.3 x 10^5 cells/mL) into Greiner solid-white TC-treated 1536-well plates using a Multidrop Combi (Thermo Fisher Scientific). Plates were incubated for one hour at 37 degree Celsius, 95% humidity, 5% CO2. These assay plates were then treated with 23nL of compound or DMSO using a Kalypsys pin tool, which allows for delivery of a 12-point titration of each compound to the assay plate, with a final compound concentration ranging from approximately ~38uM to 0.2nM. Assay plates were then incubated for 48 hours. After incubation, plates were washed three times with DPBS (7uL/well). After the third wash, 6uL of DPBS was added to each well. 3uL of 3X luciferase detection reagent was then added to each well using a flying reagent dispenser (FRD). After a 15 minute incubation to allow for cell lysis, luciferase activity was measured using a ViewLux CCD imager (PerkinElmer), with an average exposure time of 2-12 seconds.

SMILES | activation (read-through/stabilization) | Potency
Cc1cccc(NS(=O)(=O)c2cccc(C(=O)Nc3cccc(C(=O)O)c3)c2)c1 | 0.708% (inactive) | –
CCOc1ccc2nc(NC(=O)c3cc([N+](=O)[O-])ccc3N3CCOCC3)sc2c1 | -7.54% (inactive) | –
O=C(O)c1ccc(NC(=O)c2cccc(NC(=O)c3cccs3)c2)cc1 | 5.6% (inactive) | –
COc1ccc2nc(NC(=O)c3cccc(S(=O)(=O)N4CCOCC4)c3)sc2c1 | 3.78% (inactive) | –
O=C(Nc1ccccc1C(=O)O)c1ccc(NC(=O)C2CC2)cc1 | 6.5% (inactive) | –
Nc1ccc2nc(-c3ccccc3)sc2c1 | – | 4 µM (active)
CCOc1c(Cl)cc(C(=O)Nc2ccccc2C(=O)O)cc1Cl | 22.5% (inactive) | –
Cc1ccc(C(=O)Nc2ccc(C(=O)O)cc2)cc1S(=O)(=O)NCc1ccccc1 | -0.0472% (inactive) | –
Cc1ccc(C(=O)Nc2cccc(C(=O)O)c2)cc1S(=O)(=O)N1CCCC1 | – | 2 µM (active)
C/C(=N\NC(=O)c1ccccc1NC(=O)c1ccc(Cl)cc1)c1ccncc1 | – | 0.283 µM (active)
CC(C)(C)C(=O)Nc1ccc(-c2nc3ccccc3s2)cc1 | – | 0.0318 µM (active)
COc1ccc2nc(NC(=O)c3ccccc3C(=O)O)sc2c1 | 1.21% (inactive) | –
Cc1ccc(C(=O)Nc2ccccc2C(=O)O)cc1S(=O)(=O)N1CCCCCC1 | – | 14.2 µM (active)
CN(C)S(=O)(=O)c1ccc(C(=O)Nc2cccc(C(=O)O)c2)cc1 | 16.7% (inactive) | –
COc1ccc(Br)cc1C(=O)Nc1ccc(C(=O)O)cc1 | 7.8% (inactive) | –
COc1ccc(C(=O)Nc2ccccc2-c2nc3ccccc3s2)c(OC)c1 | -4.03% (inactive) | –
COc1ccc2nc(NC(=O)c3ccc(S(=O)(=O)N4CCCC(C)C4)cc3)sc2c1 (stereo not given) | 12% (inactive) | –
COc1cc(OC)cc(C(=O)Nc2ccc(-c3nc4ccccc4s3)c(C)c2)c1 | 7.9% (inactive) | –
O=C(Cc1ccccc1)Nc1ccc(C(=O)Nc2ccccc2C(=O)O)cc1 | 3.92% (inactive) | –
COc1cc(C(=O)Nc2cc(C)c(O)c(-c3nc4ccccc4s3)c2)cc(OC)c1OC | 6.27% (inactive) | –

SMILES | activation (read-through/stabilization) | Potency
COc1ccc2nc(NC(=O)c3cnccn3)sc2c1 | – | 0.565 µM (active)
CCCOc1cccc(C(=O)Nc2ccc(-c3nc4ccccc4s3)c(Cl)c2)c1 | -1.76% (inactive) | –
O=C(O)c1cccc(NC(=O)c2cccc(S(=O)(=O)N3CCc4ccccc43)c2)c1 | 27.6% (inactive) | –
O=C(Nc1ccccc1C(=O)O)c1cc(S(=O)(=O)Nc2ccccc2)ccc1Cl | 6.74% (inactive) | –
COc1cccc(-c2nc3ccccc3s2)c1 | – | 1.26 µM (active)
O=C(Nc1ccccc1C(=O)O)c1cccc(NC(=O)c2ccccc2Cl)c1 | 6.67% (inactive) | –
O=C(Nc1ccccc1C(=O)O)c1ccc(NC(=O)C2CCCO2)cc1 (stereo not given) | 10.4% (inactive) | –
COc1ccc(-c2nc3ccccc3s2)cc1O | – | 5.65 µM (active)
Cc1ccc(C(=O)O/N=C(\N)c2ccccn2)cc1 | – | 3.56 µM (active)
O=C(Cc1ccccc1)Nc1ccccc1C(=O)Nc1ccc(C(=O)O)cc1 | 2.61% (inactive) | –
COc1ccccc1C(=O)Nc1ccc(C(=O)O)cc1 | 3.15% (inactive) | –
Cc1c(C)c2ccc(OCC(=O)Nc3ccccn3)c(C)c2oc1=O | – | 5.04 µM (active)
COc1ccc2nc(NC(=O)c3ccco3)sc2c1 | – | 0.634 µM (active)
COc1ccc(C(=O)Nc2ccccc2C(=O)Nc2ccc(C(=O)O)cc2)cc1 | – | 25.2 µM (active)
Cc1ccc2sc(-c3ccc(N)cc3)nc2c1 | – | 1.59 µM (active)
O=C(Nc1ccccc1C(=O)O)c1ccccc1 | 3.8% (inactive) | –
COc1ccc2nc(NC(=O)c3ccc(NS(=O)(=O)c4cccs4)cc3)sc2c1 | 22.3% (inactive) | –
O=C(Nc1ccccc1C(=O)O)c1ccc(Cl)c(S(=O)(=O)N2CCOCC2)c1 | 19.6% (inactive) | –
Cc1ccc(NS(=O)(=O)c2ccc(Cl)c(C(=O)Nc3cccc(C(=O)O)c3)c2)cc1 | 2.91% (inactive) | –
O=C(Nc1ccc(Cl)cc1-c1nc2ccccc2s1)c1ccco1 | 3.02% (inactive) | –
